# Source: PubChem BioAssay (The Scripps Research Institute Molecular Screening Center)
# DAX1 inh-1: inhibitors of human orphan nuclear receptor DAX1 (NR0B1) | P51843 | HEK293 Gal4-DAX1 luciferase reporter, luminescence | inhibition, % at 6.75 µM | 340,000 tested, 0.99% active | AID 504766;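 active means inhibition above the mean over all tested compounds plus 3 SD, cut at about 4.2% in these data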;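 further: 0% = DAX1-transfected cells with DMSO and 100% = empty-vector control cells with DMSO; inhibition shows as a rise in luminescence from relieved DAX1 repression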
# Target sequence (P51843 207-470 limits assumed): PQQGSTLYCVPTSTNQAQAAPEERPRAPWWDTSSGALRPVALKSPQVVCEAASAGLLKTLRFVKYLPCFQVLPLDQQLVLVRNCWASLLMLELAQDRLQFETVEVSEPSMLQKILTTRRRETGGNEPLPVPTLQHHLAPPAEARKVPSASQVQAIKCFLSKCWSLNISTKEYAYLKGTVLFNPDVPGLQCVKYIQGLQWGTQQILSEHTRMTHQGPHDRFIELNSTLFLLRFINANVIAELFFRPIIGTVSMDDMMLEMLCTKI
# hcDAF12 agonist: activators of H. contortus DAF-12 nuclear receptor. HEK293 hcDAF-12 lit1-tk-luc reporter, luminescence; 0% DMSO, 100% Δ7-dafachronic acid. activation, % at 6.8 µM. 370,000 tested, 1.4% active. AID 652067;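 active means activation above the mean of all tested compounds plus 3 SD, cut at about 5.5% in these data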;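 further: 100% = response to 3 µM Δ7-dafachronic acid high control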
# ssDAF12 agonist: activates DAF-12 receptor from parasite S. stercoralis; activation, % at 6.8 µM; AID 652126; HEK293 ssDAF-12/GRIP1 lit1-tk-luc reporter, luminescence; % of 3 µM dafachronic acid response; 370,000 tested, 1% active;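 active means activation above the mean over all tested compounds plus 3 SD, cut at about 0.9% in these data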;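 further: 0% = DMSO-only wells and 100% = 3 µM delta7-dafachronic acid wells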
# hgDAF-12 ag: agonists of H. glycines DAF-12 nuclear receptor | HEK293 GAL4-hgDAF12 UAS-luciferase reporter, agonist luminescence; normalized to butyrate control | activation, % at 6.8 µM | 370,000 tested, 1.8% active | AID 687014;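 active means activation above a cutoff set at the mean of all screened compounds plus 3 SD, cut at about 10% in these data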;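 further: 0% = DMSO wells and 100% = sodium butyrate wells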
# DAX1 inh-2: inhibitors of DAX1 repression of SF-1 activated StAR promoter | HEK293T StAR-luciferase reporter, SF-1/DAX-1 repression relief | inhibition, % at 6.8 µM | 370,000 tested, 1.1% active | AID 652010;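 active means inhibition above the mean over all tested compounds plus 3 SD, cut at about 3.6% in these data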;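 further: 0% = DAX-1 cells with DMSO and 100% = cells lacking DAX-1 with DMSO; higher inhibition means more luminescence from relief of DAX-1 repression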
# Active calls of the source: *; . = not tested or not shown; ! = not active in a repeat. This is a sample that favours compounds with a hit; in the whole collection about 4.1% have one here.
SMILES,DAX1 inh-1,hcDAF12 agonist,ssDAF12 agonist,hgDAF-12 ag,DAX1 inh-2
CCN(CC)C(=S)SCC(=O)c1ccccc1,4,2,0,11*,2
CC(Cc1ccccc1)Nc1ncnc2c1ncn2C1OC(CO)C(O)C1O (stereo not given),0,-3,-1,-4,1
C=CCN1C[C@H](COC(=O)CSc2ccccc2)Oc2cccc(F)c2S1(=O)=O,.,1,-1,-1,0
CCn1c(C)csc1=NC(=O)c1ccccc1O,0,6.3*,0,10,1
COc1cccc(NC(=O)Nc2ccc3c(c2)CCC3)c1,1,4,-1,12*,4.1*
Cn1c(-c2ccccc2F)cc2onc(-c3ccccc3)c2c1=O,5.5*,4,0,12*,5.0*
Oc1ccc(CNc2ccc(C(F)(F)F)cc2F)c2cccnc12,.,4,0,4,.
O=C1CCC(=O)c2oc3ccccc3c2N1,-1,-1,-1,1,0
O=C(Nc1nccs1)c1ccc(Br)o1,2,5.8*,-1,8,1
CC(=O)c1ccc(Nc2cc(C)nc3c(C)cccc23)cc1,0,3,-1,11*,0
CC(C)c1ccc(Nc2nnc(SCC(=O)NCC3CCCO3)s2)cc1 (stereo not given),1,0,-1,12*,1
C=CCc1cc(Cl)ccc1OCCNCCCOC,7.1*,-2,-2,-1,-1
Cc1ccc(C(=O)Nc2nc(C)c(C)s2)o1,2,4,-1,13*,3
C=CCn1c(COc2ccc(C)cc2)nnc1SCC(=O)c1ccc(-c2ccccc2)cc1,.,-2,-1,2,-2
Nc1ccc(C(=O)O)c(O)c1,-1,-1,-1,11*!,0
Cc1ccc(NC(=O)COC(=O)CCC(=O)c2cccs2)c(Br)c1,0,-1,-1,1,1
O=c1n(-c2ccc(Br)cc2)cnn1-c1ncccc1[N+](=O)[O-],4.3*,3,-1,8,3
CCOC(=O)c1sc(NC(=O)c2ccc(C)s2)cc1C,1,3,1,9,3
S=C(Nc1ccccc1Br)OCCN1CCCC12CCC(c1ccccc1)CC2 (stereo not given),.,1,-2,-1,.
Cc1ccc2c(c1)sc1nc(=O)n(-c3ccccc3)c(=O)n12,3,2,-1,12*,2
CN(C)c1cccc2c(S(=O)(=O)NCC3CCN(C(=O)C(=O)c4cc5ccccc5o4)CC3)cccc12,.,-2,-1,-1,-2
CCOC(=O)C1(Cc2ccccc2)CCN(Cc2cccc(C#N)c2)CC1,.,-2,-1,3,0
CC(=O)c1cccc(NC(=O)NCc2ccc3c(c2)OCO3)c1,2,-2,-1,0,-3
Cc1cc(Br)ccc1SCC(=O)OC/C(O)=C(\C#N)c1nc2ccccc2[nH]1,1,3,1.1*,6,-1
COc1ccc(/C=C/C(=O)c2ccc(OC)cc2OC)c(OC)c1,0,-4,-2,-2,-2
SMILES,DAX1 inh-1,hcDAF12 agonist,ssDAF12 agonist,hgDAF-12 ag,DAX1 inh-2
CCN(CC)S(=O)(=O)c1ccc2oc(Nc3ccccc3)nc2c1,1,2,0,4,0
Cc1ccccc1Cn1cc(COC(=O)Nc2ccc(F)cc2)nn1,.,2,0,0,2
CCC(NC(=O)c1ccc2c(ccn2Cc2cccc(-c3ccccc3C(=O)O)c2)c1)c1ccccc1 (stereo not given),.,-1,-1,-2,-2
CCN(CC)CCn1c2ccccc2c2cnc(N)c(C#N)c21,3,3,0,8,3.9*
CC1CC(Nc2ccccc2N)=CC(=O)O1 (stereo not given),3,5.8*,0,10,2
Cc1sc2ccccc2c1CNC[C@H]1O[C@@H](n2cnc(C(N)=O)n2)[C@H](O)[C@@H]1O,1,-1,1.0*,-3,1
COc1cccc(N/C=C/C(=O)c2ccc(Br)cc2)c1,2,4,0,11*,4.4*
CC(C)=CCC/C(C)=C/CNCC(=O)N1c2ccccc2[C@]2(c3ccccc3)C[C@@H]3C(=O)N(C/C=C(\C)CCC=C(C)C)CC(=O)N3[C@H]12,.,-1,-1,-1,0
CCOC(=O)c1cc2cc3ccccc3cc2[nH]1,2,4,1.0*,9,1
Cc1n[nH]c(C)c1S(=O)(=O)NCCc1c[nH]c2ccccc12,.,1,-1,-2,0
Cn1c(SCc2ccccc2)nnc1-c1ccc(O)cc1,1,1,0.9*,7,0
CCOC(=O)[C@@]12CN(C(=O)OC(C)(C)C)CC=C1N(Cc1ccc(OC)cc1)C(=O)[C@H]2CC(=O)N1CCN(C(=O)C2CC2)CC1,.,0,0,-2,0
CCn1c2ccc(F)cc2c2nc3ccccc3nc21,0,1,-1,2,0
C[C@@H]1OCN(C)[C@H]2C[C@H]3c4[nH]c5cccc(-c6ccccc6)c5c4CCN3C[C@@H]12,.,-2,-1,3,0
Cc1ccccc1NC(=O)c1ccc2ccccc2c1,5.0*,2,0,6,1
c1csc(-c2nc(CN3CCSCC3)cs2)c1,0,5,0,12*,2
COc1cc(N2CCOCC2)ncn1,4.8*,0,0,1,0
c1ccc2[nH]c(-c3cscn3)nc2c1,-1,1,0,12*,2
O=C(CSc1nc2ccccc2s1)N1CCCCC1,3,4,1,12*,2
COc1cc(/C=C(/C(=O)c2cccs2)c2nc3ccccc3[nH]2)ccc1O,-2,2,-1,11*,-3
CSCCC(NC(=O)c1ccc(Cl)cc1)C(=O)OCC(=O)NCc1ccco1 (stereo not given),-1,1,-1,0,1
O=C(CSc1ncccn1)Nc1cc(Cl)ccc1[N+](=O)[O-],4.8*,0,0,2,0
CC(C)C[C@H]1COc2cccc(F)c2S(=O)(=O)N1Cc1cn(CCC2OCCCO2)nn1,.,-2,-1,1,-1
O=C(O)CN1C(=O)COc2cc(S(=O)(=O)N3CCCC3)ccc21,5.8*,0,-1,-1,0
CC1CCc2nc(NC(=O)C3CC3)sc2C1 (stereo not given),1,4,0,6,2
O=C1C[C@@H](O)[C@H](O)c2cccc(O)c21,.,1,0,-3,-1
O=C(CCNC(=O)c1ccccc1Cl)NNC(=O)c1ccccc1O,1,-1,0,2,1
O=C(Cc1cccs1)N/N=C/C(Cl)=C/c1ccccc1,1,3,-1,12*,2
O=C(CSc1nnc(COc2ccccc2)n1Cc1ccco1)Nc1ccc2c(c1)OCO2,.,-2,-1,-2,-1
CSCCC(N=C(NS(=O)(=O)c1ccccc1)c1ccccc1)C(=O)O (stereo not given),0,-2,2.4*,-2,-1
